# High-throughput results as filed in PubChem BioAssay.
# Sampled rows, rich in hits. Any-hit rate of the full collection: about 7.5%.
# SMN2 splice enh: qHTS Assay for Enhancers of SMN2 Splice Variant Expression. HEK293 SMN2-luciferase splicing reporter, luminescence, 30-36 h. Potency, µM (titrated, usually from 46.1 µM), for inactives: at the top dose activity change, positive = activation, actives largely listed as activators. actives 2.8% (n = 210,000); also: % of control where 0% means no effect; nearly all actives have a fitted effect of over 55% in size
#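 qHTS luciferase splicing reporter: luminescence rises when SMN2 exon 7 is included in transfected HEK293 cells. Compound exposure lasted 30-36 h at 37C, with 4.5 mM final sodium butyrate as control, followed by a ONE-Glo read.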
# NPC1 promoter act: qHTS Assay for NPC1 Promoter Activators; Potency, µM (series often up to 9.22 µM), for the others: at the top dose activation, hits mostly activators; Huh7 NPC1 promoter luciferase reporter, 24 h; AID 485313, 2010; actives 2.4% (n = 320,000); also: % of control where 0% means no effect; nearly all actives have a fitted effect of over 60% in size
#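 Compounds in DMSO were transferred onto Huh7 NPC1-luciferase reporter cells pre-incubated 2 h; after 24 h at 37 °C, Amplite reagent was dispensed and luminescence recorded 10 min later.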
# Rab9 promoter act: qHTS Assay for Rab9 Promoter Activators; Huh7 Rab9 promoter-luciferase reporter, luminescence, 24 h; Potency, µM (top dose mostly 9.22 µM), inactives show at the top dose activation, negative = inhibition, hits mostly activators; actives 2.8% (n = 320,000); AID 485297, 2010; also: % of control where 0% means no effect; nearly all actives have a fitted effect of over 60% in size
#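 Luminescence read-out: Huh7 cells stably expressing Rab9-luciferase, treated 24 h with compound at 37 °C, then lysed with luciferase reagent for 10 min at ambient before reading.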
# ELG1 genotox: qHTS screen for small molecules that induce genotoxicity in human embryonic kidney (HEK293T) cells expressing luciferase-tagged ELG1; HEK293T ELG1-luciferase reporter, luminescence, 16 h; Potency, µM (series often up to 46 µM), inactives show at the highest dose activity change, positive = activation, actives largely listed as activators; actives 1.3% (n = 330,000); AID 504466, 2011; also: % of control where 0% means no effect; nearly all actives have a fitted effect of over 60% in size
#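 ELG1-luciferase HEK293T cells, 2,000/well; compound pinned in; 16 hr, 37 °C, 5% CO2; ONE-Glo, 30 min RT; luminescence on CCD imager.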
# FLuc counter: qHTS profiling assay for firefly luciferase inhibitor/activator using purifed enzyme and Km concentrations of substrates (counterscreen for miR-21 project); Luciferin 4-monooxygenase (Photinus pyralis), P08659; purified FLuc, Km substrates, luminescence inhibition; Potency, µM (series often up to 57.5 µM), without a hit: top-dose activity change, negative = inhibition, usual class: inhibitors; actives 6.9% (n = 360,000); AID 588342, 2011;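 also: plate controls were vehicle for no effect and reference inhibitor for full effect; nearly all actives have a fitted effect of over 55% in size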
# Target sequence (P08659 whole entry, looked up): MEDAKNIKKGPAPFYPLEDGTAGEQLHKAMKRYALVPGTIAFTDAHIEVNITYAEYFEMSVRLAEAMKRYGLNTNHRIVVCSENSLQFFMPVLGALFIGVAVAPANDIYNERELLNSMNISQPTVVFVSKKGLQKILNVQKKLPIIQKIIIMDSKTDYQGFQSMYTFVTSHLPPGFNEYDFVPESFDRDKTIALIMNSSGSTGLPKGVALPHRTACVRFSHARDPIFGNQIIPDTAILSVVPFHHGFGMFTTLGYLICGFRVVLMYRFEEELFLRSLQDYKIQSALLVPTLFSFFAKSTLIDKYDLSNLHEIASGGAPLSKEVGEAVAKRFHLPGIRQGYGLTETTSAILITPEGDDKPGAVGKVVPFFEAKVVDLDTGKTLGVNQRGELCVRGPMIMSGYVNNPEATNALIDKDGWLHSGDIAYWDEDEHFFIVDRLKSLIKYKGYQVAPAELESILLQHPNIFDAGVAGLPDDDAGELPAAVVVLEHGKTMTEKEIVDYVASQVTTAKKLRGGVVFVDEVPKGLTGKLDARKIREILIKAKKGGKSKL
#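 Purified P. pyralis luciferase (10nM final) with 10uM D-luciferin and 10uM ATP (Km levels) in 50mM Tris acetate pH 7.5, 10mM Mg acetate, 0.01% Tween-20, 0.05% BSA; qHTS 6-point titration, ~60 µM downward; luminescence read.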
# Active calls of the source: *; ? = inconclusive; . = no result given; [ ] = remark or other dose. Calls follow the shape of the dose curve; as a rule, active = well fitted curve in the direction sought with a large enough effect; inconclusive = small, poorly fitted or top-dose-only effect, or another doubt; inactive = no such curve, though single readings can be large; an effect the other way counts as inactive or inconclusive. Potency is read from the fitted curve at half-maximal effect.
SMILES,SMN2 splice enh,NPC1 promoter act,Rab9 promoter act,ELG1 genotox,FLuc counter
CSCCC(=O)N(C)CC1CCN(CCc2cccc(C(F)(F)F)c2)CC1,.,-4%,0%,0%,-1%
COc1ccc(-c2cc(C(=O)Nc3cc(Cl)ccc3OC)no2)cc1,.,24%,14%,-1%,4%
O=C(NCCc1ccc(Cl)cc1)c1ccc(Br)s1,.,4µM*,4.5µM*,?,?
C=CCn1c(C)nnc1SCC(=O)NC1CC1,.,-3%,4%,2%,1%
N#C/C(C(=O)c1ccccc1)=C1/CCCCCN1,?,?,2.5µM*,?,21µM*
CC1(C)CCC(=O)N2CC[C@H]3C[C@H](OC(=O)Nc4ccc(Br)cc4)C[C@@H]1[C@H]32,.,10%,14%,-1%,?
COc1ccc(-c2[nH]c(-c3cccc(OC)c3)nc2SCC(=O)Nc2ccc3c(c2)OCO3)cc1,1%,.,.,.,-9%
O=C(c1cc(-c2cccc(Cl)c2)on1)N1CCCCC1,10%,.,.,.,21µM*
COc1ccc(C(=O)Nc2ccc3c(c2)OCCO3)cc1[N+](=O)[O-],22%,18%,?,14%,11µM*
Nc1ccc(CSc2ccc(Cl)cc2)cc1,26%,?,?,?,27µM*
COc1ccc(-c2csc(NC(=O)c3ccccc3Br)c2C(=O)O)cc1,.,-4%,-5%,-3%,?
CCCNC(=O)CN1C(=O)COc2ccc(S(=O)(=O)N3CCCCCC3)cc21,8%,2%,-4%,0%,5%
Cc1ccc2cccc(OCC(=O)Nc3ccc4c(c3)OCO4)c2n1,-17%,6%,-3%,-7%,-19%
COc1ccc(-n2c(C)cc(C(=O)CN3C(=O)c4ccccc4C3=O)c2C)cc1,10%,14%,24%,2%,15µM*
Cc1ccc(OCCSc2nc3ccccc3n2CC(=O)NC(C)C)cc1,.,.,.,.,-1%
Cn1cc([N+](=O)[O-])c(C(=O)Nc2ccc(C3CCCCC3)cc2)n1,.,14%,?,14%,11µM*
Cc1ccsc1/C=N/NC(=O)c1nnn(-c2nonc2N)c1C(C)C,.,-3%,-1%,-1%,17µM*
COC(=O)c1cccc(NC(=O)/C=C/c2ccc([N+](=O)[O-])cc2)c1,-10%,8%,2%,-4%,2.4µM*
COC(=O)[C@]1(Cc2ccccc2)N[C@H](c2ccc(SC3CCCCC3)c(OC)c2)[C@@H]2C(=O)N(C)C(=O)[C@@H]21,.,.,.,-4%,.
CCSc1nc(N)c2c(C)c(C)sc2n1,17%,2%,2%,9%,?
Cc1ccc(C(=O)COC(=O)c2ccco2)cc1C,.,1%,13%,23µM*,1.5µM*
CN(CCCNC(=O)c1cccc(N2CCCC2=O)c1)c1ccccc1,3.2µM*,1%,0%,-1%,-6%
CCOC(=O)c1cnn(-c2cc(C)c3ccccc3n2)c1N,1%,?,-31%,7%,8.5µM*
O=c1oc2ccccc2c(O)c1/C=C1\C=Nc2ccccc21,-13%,13%,-3%,-2%,27µM*
COc1ccc(NC(=O)C=C(C)C)cc1Cl,11µM*,.,.,.,12µM*
SMILES,SMN2 splice enh,NPC1 promoter act,Rab9 promoter act,ELG1 genotox,FLuc counter
CCc1cc2c(=O)c(-c3ccc4c(c3)OCCO4)c(C)oc2cc1OS(C)(=O)=O,-24%,0%,0%,-3%,-19%
CN(C)c1cccc(C(=O)NC2CCCc3ccccc32)c1 (centres undefined),.,-1%,0%,4%,-3%
COc1ccc(C(=O)Nc2nnc(SCC(=O)NC3CC3)s2)cc1,.,1.4µM*,2.5µM*,?,1.2µM*
CCOC(=O)c1cccc(NC(=O)CSc2nnc(C)n2CC2CCCO2)c1 (centres undefined),.,-6%,4%,6%,0%
Cn1c2ccccc2c2c(C(=O)NCC3CCCO3)cn(C3CCCC3)c(=O)c21 (centres undefined),-45%,-4%,-4%,3%,17µM*
C/C(=N\NC(=O)C(C)Sc1ccccc1)C(C)(C)C (centres undefined),4%,-1%,-2%,1%,-3%
COc1cccc2cc(C(=O)NC(C)C3CCCO3)c(=O)oc12 (centres undefined),?,10%,?,10%,?
COc1ccc(NC(=O)/C=C/c2cc(OC)c(OC)c(OC)c2)cn1,37%,-4%,6%,-1%,-1%
COc1cccc(C(=O)NCC(=O)N/N=C/c2ccc3c(c2)OCO3)c1,.,3%,1%,6%,24µM*
